Out of some 10,000 compounds screened, about 5,600 (56%) were called active. The set was probably picked from earlier hits. The list is a sample of the results. Values without a mark were called inactive. No stated cut-off is given here; in the data, active means inhibition above about 40%; inactive means the rest.

In this assay the target is Protein Mdm4 (Homo sapiens) + E3 ubiquitin-protein ligase Mdm2 (Homo sapiens) (UniProt O15151+Q00987). Nature of the assay: inhibition of human Mdm2/MdmX pairing – luminescence, single concentration, confirmation (AID 489028). The conditions noted are these: Mdm2-MdmX binding, luminescent assay; at 8 µM; active compounds read high.
Protein Mdm4 (Homo sapiens) + E3 ubiquitin-protein ligase Mdm2 (Homo sapiens), sequence (O15151 whole entry, looked up): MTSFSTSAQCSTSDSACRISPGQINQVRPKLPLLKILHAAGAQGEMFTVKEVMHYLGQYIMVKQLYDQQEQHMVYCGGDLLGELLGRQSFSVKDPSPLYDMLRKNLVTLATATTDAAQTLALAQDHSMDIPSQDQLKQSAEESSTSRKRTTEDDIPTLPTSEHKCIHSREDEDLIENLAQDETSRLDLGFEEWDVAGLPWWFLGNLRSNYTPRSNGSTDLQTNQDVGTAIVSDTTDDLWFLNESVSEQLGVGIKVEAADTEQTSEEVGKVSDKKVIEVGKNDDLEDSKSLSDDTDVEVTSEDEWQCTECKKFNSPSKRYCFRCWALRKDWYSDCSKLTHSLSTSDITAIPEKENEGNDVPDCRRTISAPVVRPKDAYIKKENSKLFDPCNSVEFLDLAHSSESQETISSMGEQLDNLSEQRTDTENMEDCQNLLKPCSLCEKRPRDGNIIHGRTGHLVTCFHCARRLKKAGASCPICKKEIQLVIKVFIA
Protein Mdm4 (Homo sapiens) + E3 ubiquitin-protein ligase Mdm2 (Homo sapiens), sequence (Q00987 whole entry, looked up): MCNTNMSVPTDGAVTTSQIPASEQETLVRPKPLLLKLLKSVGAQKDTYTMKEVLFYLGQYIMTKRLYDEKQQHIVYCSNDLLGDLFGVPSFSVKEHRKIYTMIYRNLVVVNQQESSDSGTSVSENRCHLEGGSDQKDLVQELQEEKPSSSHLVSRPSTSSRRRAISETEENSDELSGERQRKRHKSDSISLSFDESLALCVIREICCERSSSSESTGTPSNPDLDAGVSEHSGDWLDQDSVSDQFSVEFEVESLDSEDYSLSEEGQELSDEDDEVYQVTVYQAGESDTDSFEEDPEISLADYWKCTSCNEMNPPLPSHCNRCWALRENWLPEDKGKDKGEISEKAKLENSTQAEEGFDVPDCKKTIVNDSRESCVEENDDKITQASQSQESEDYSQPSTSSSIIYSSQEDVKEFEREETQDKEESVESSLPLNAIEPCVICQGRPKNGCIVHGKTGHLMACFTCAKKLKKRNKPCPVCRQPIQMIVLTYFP
For orientation: inhibition means the drop in the measured response relative to a control, in per cent. With `Cc1cccc(NC(=O)Nc2cccc(Oc3c(F)c(F)c(F)c(F)c3F)c2)c1`, the inhibition is 73% (active).
As to `Cc1ccc(C2CC(=O)NC(SCC(=O)OCc3ccccc3)=C2C#N)o1` (centres undefined), the inhibition was 44.5% (active).
On to `Cc1ccc2[nH]c(=O)c(CN(CCCN(C)C)C(=O)Nc3cccc(Cl)c3)cc2c1`, for which the inhibition is 44.1% (active).
For `Oc1cccc(/C=N/Nc2ccc(Cl)nn2)c1O` the value was 61.2% (active); for `Cc1cc(C(=O)COC(=O)CNC(=O)c2ccc(F)cc2)c(C)n1Cc1ccco1`, 72.7% (active).
For the compound `CN(C)CCCN(C(=O)c1ccc(S(=O)(=O)N2CCCCCC2)cc1)c1nc2ccc(Br)cc2s1`, the inhibition was 21.9%.
Regarding `Cc1nnnn1/C(=C\c1ccccc1)C(=O)OCC(=O)N1CC2(C)CC1CC(C)(C)C2` (centres undefined), the inhibition is 47.9% (active).
The value for `Fc1ccc(CNc2nc3ccccc3n3nnnc23)cc1` was 9.85%; that for `CC(NC(=O)c1ccc(N2CCNCC2)c([N+](=O)[O-])c1)C12CC3CC(CC(C3)C1)C2` (centres undefined) was 73% (active); that for `N/C(=N\OC(=O)N1c2ccccc2Sc2ccccc21)c1ccc(Br)cc1` was -3.5%.
Consider `COc1ccc(CNC(=O)C[C@H]2C[C@H](C(=O)N3CCOCC3)[C@@]3(CCC4CCCC4)c4[nH]c5ccc(Cl)cc5c4CCN3C2=O)cc1OC`, for which the inhibition is 49.1% (active).
For `COc1ccc(-c2nc3cc(C)ccn3c2NC2CCCCC2)cc1SC1CCCCC1` the value was 19.9%; for `CN(C)c1ccc(-n2cccc2/C=C2/SC(=Nc3ccc(F)cc3)NC2=O)cc1`, 12.6%; for `COc1ccc(-c2n[nH]c(C)c2-c2ccc(OC)c(OC)c2)c(O)c1`, 50.9% (active).
The value for `Cc1cccc(CS(=O)(=O)c2ncc(Cl)c(C(=O)Nc3ccc(F)cc3)n2)c1` was 75.5% (active); that for `COC(=O)c1ccc(NC(=O)c2cc(Cl)ccc2OC)cc1` was 3.8%.
For `CCN(CC)c1ccc(/C=N/NC(=O)c2cnccn2)c(O)c1` the value was 79% (active); for `COc1ccc(CC(=O)N/N=C(\C)c2ccccn2)cc1`, 14.6%; for `Cn1cc([N+](=O)[O-])c(C(=O)Nc2cnn(Cc3ccc(F)cc3)c2)n1`, 57.5% (active).
On to `COc1ccc(-c2ccc(Nc3ccc(S(=O)(=O)N4CCCC4)cc3)nn2)cc1OC`, for which the inhibition is 53.5% (active).
For the compound `CC(C)(C)OC(=O)NNc1c2ccccc2nc2ccccc12`, the inhibition was 21.1%.
For `N#CC1=C(N)Oc2cc(O)ccc2C1C1CCCCC1` (centres undefined) the value was 45.4% (active); for `CCn1cc(CN2CCC(C(=O)Nc3cccc(-c4cccc(Cl)c4)c3)CC2)c(C)n1`, 48% (active); for `C=CC[C@H](CC(=O)N(CCO)Cc1ccccc1)C(=O)N[C@@H](COC(=O)[C@@H](CC=C)Cc1ccc(F)cc1)Cc1ccccc1`, 1.35%.
The value for `N#Cc1c(N)nc2c3c(sc(=N)c2c1N)NC(=O)CC3c1ccccc1Cl` (centres undefined) was 2.45%; that for `COc1cc2[nH]c(=S)n(Cc3ccc(F)cc3)c(=O)c2cc1OC` was 15.8%; that for `Cc1cc(C)nc(S/C=C/C(=O)c2ccccc2)n1` was 32.4%.
The value for `COc1ccc(-c2nnc(SC(=O)N3c4ccccc4Sc4ccccc43)o2)cc1` was 31.4%.
As to `Oc1ccccc1N1CCN(c2ncnc3sc(-c4ccccc4)cc23)CC1`, the inhibition was 58% (active).
For `O=C1N/C(=C/c2cccn2-c2ccccc2)C(=O)N1c1cccc(Cl)c1` the value was 59.4% (active); for `COc1cccc2sc(N(CCCN(C)C)C(=O)CCS(=O)(=O)c3ccccc3)nc12`, 48% (active).
For `CCn1cc(CN2CCC(C(=O)Nc3cccc(-c4cccc(Cl)c4)c3)CC2)cn1` the value was 31.9%; for `COc1ccc(C2=Nn3c(nnc3-c3ccccc3OC)SC2)cc1OC1CCCC1`, 73.4% (active); for `O=C(/C=C/c1ccc(Cl)cc1)Nc1ccc(Br)cn1`, 13.2%.
For `CCn1c(/C=C/Nc2ccccc2)[n+](CC)c2ccc(C(=O)OCC(F)(F)F)cc21` the value was 13.1%.
Take `O=[N+]([O-])c1ccccc1S(=O)(=O)Nc1cccc2cccnc12`: the inhibition is 64.5% (active).
The value for `O=C(NCCN1CCOCC1)c1ccc(/C=C2\Sc3ccccc3N(Cc3ccc(F)cc3)C2=O)cc1` was 11.8%; that for `CN(C)CCCN(C(=O)c1ccc(S(=O)(=O)N2CCCc3ccccc32)cc1)c1nc2ccc(F)cc2s1` was 29.9%; that for `CN(C)CC(O)COc1ccc(C(C)(C)c2ccc(OCC(O)CN(C)C)cc2)cc1` (centres undefined) was 89.7% (active).
The value for `Cc1cccc(Nc2nc3c(S(=O)(=O)c4ccccc4)nnn3c3ccccc23)c1C` was 48.2% (active); that for `COc1ccc(NC(=O)c2cc(-c3cc(OC)c(OC)c(OC)c3)nc3ccccc23)c(OC)c1` was 57% (active); that for `CCC(C)N1C(=O)S/C(=C/c2ccc(Sc3nc4ccccc4[nH]3)o2)C1=O` (centres undefined) was 23.9%.
The value for `COc1ccc2sc(-c3ccc(S(C)(=O)=O)cc3)c(C#Cc3cncn3C)c2c1` was 60.5% (active).
Regarding `COc1ccc(OC)c(Nc2nc(-c3ccc(O)c(O)c3)cs2)c1`, the inhibition was 38.4%.
The value for `O=C(Nc1nnc(-c2ccccc2F)s1)c1ccccc1F` was -82.2%.
For `COc1ccc(CNc2nc(NCc3ccc(OC)cc3)c3ncn(C4CCCC4)c3n2)cc1` the value was 45.4% (active); for `Cc1ccccc1C(CC(=O)c1cccs1)C(C#N)C#N` (centres undefined), 54.7% (active).
The value for `CCOC(=O)c1c(NC(=O)c2ccc(S(=O)(=O)N(C)CC3CCCO3)cc2)sc2c1CC(C)(C)NC2(C)C` (centres undefined) was 47.1% (active); that for `CCN1CCN(c2nc(Nc3cc(OC)ccc3OC)nc(Nc3cc(OC)ccc3OC)n2)CC1` was 12.1%.
On to `Cc1nc(N2CCN(c3ccccn3)CC2)c2c(C)c(C(=O)Nc3ccc(F)c(Cl)c3)sc2n1`, for which the inhibition is 34.2%.
For `COc1cccc(CNCCc2c[nH]c3ccccc23)c1OCc1ccccc1F` the value was 45.4% (active); for `Cc1nc(/N=C(\N)NC(=O)NC2CCCCC2)nc2ccccc12`, 43.9% (active); for `Cc1cccc(N(C)C(=O)c2cc3c(=O)[nH]c4ccc(C)cc4c3s2)c1`, 73.5% (active).
For `N=c1n(CCc2ccccc2)c2ccccc2n1Cc1ccccc1F` the value was 52.5% (active).
